# System: IKBKE
row,Compound,Kinases covered
1,Cl.O=C1Nc2ccc(-c3cccnc3)cc2C1=Cc1cc(Br)c(O)c(Br)c1 [GW429374A],IKBKE
2,Cc1cc(O)cc(C)c1/C=C/c1cncc(C(N)=O)c1 [GW435821X],IKBKE
3,COc1cc(/C=N/Nc2ncnc3[nH]ncc23)ccc1O [GW578748X],IKBKE

# System: INSR
row,Compound,Kinases covered
1,CN(C)C/C=C/C(=O)Nc1ccc(C(=O)Nc2cccc(Nc3ncc(Cl)c(-c4c[nH]c5ccccc45)n3)c2)cc1 [THZ1],INSR
2,COc1cc(N2CCN(C(C)C)CC2)ccc1Nc1nc(Nc2ccc(F)cc2C(=O)NC[C@@H](O)CO)c2cc[nH]c2n1 [GSK1392956A],INSR
3,COc1cc(C)c(N(C)C(=O)CN(C)C)cc1Nc1nc(Nc2cccc(F)c2C(N)=O)c2cc[nH]c2n1 [GSK2219385],INSR
4,CCc1cc(Nc2nccc(-c3c(-c4ccc(OC)c(C(=O)Nc5c(F)cccc5F)c4)nc4ccccn34)n2)c(OC)cc1N1CCC(N2CCN(S(C)(=O)=O)CC2)CC1 [GSK1904529],INSR

# System: IRAK1
row,Compound,Kinases covered
1,COC[C@@H](C)N[C@H]1CC[C@H](Nc2cc(-c3cccc(NCC4(C#N)CCOCC4)n3)c(Cl)cn2)CC1 [NVP-2],IRAK1
2,COc1cc2ncnc(Nc3ccc(F)c(Cl)c3)c2cc1O[C@H]1CC[C@H](N)CC1 [BIBW3133BS],IRAK1
3,Cc1cc(NC(=O)c2cccc(NC(=O)/C=C/CN(C)C)c2)ccc1Nc1nccc(-c2cccnc2)n1 [JNK-IN-7],IRAK1

# System: JAK2
row,Compound,Kinases covered
1,COc1cc(Nc2nccc(N3CCC(NC(=O)C4COc5ccccc5O4)C3)n2)cc(OC)c1OC (centres unmarked) [GSK1379761],JAK2
2,NC(=O)c1cccnc1COc1cc(-c2ccc(N3CCOCC3)nc2)cc2ncccc12 [BI01125081],JAK2
3,C[C@@H]1CCN(C(=O)CO)C[C@@H]1N(C)c1ncnc2[nH]ccc12 [PFE-PKIS 34],JAK2

# System: KDR
row,Compound,Kinases covered
1,CN1CCN(C(=O)c2ccc(NC(=O)Nc3ccc(N(C)c4ccnc(Nc5ccc(CS(C)(=O)=O)cc5)n4)cc3)cc2)CC1.Cl [GW830263A],KDR
2,COC(=O)Nc1nc2ccc(Oc3ccc(NC(=O)Nc4cc(C(F)(F)F)ccc4F)cc3)cc2s1.Cl [GW693917A],KDR
3,COc1cc2nccc(Nc3ccc(OCc4ccc(NC(C)=O)cc4)cc3)c2cc1OC [GW440135],KDR
4,Nc1ncnc2occ(-c3ccc(NC(=O)Nc4cc(C(F)(F)F)ccc4F)cc3)c12 [GW770249X],KDR
5,Cl.O=C(Nc1ccc(Oc2ccc3[nH]c(NC(=O)c4ccco4)nc3c2)cc1)Nc1cc(C(F)(F)F)ccc1F [GW683134A],KDR
6,Cn1ccc2ncnc(Oc3ccc(NC(=O)Nc4ccccc4)cc3)c21 [TPKI-69],KDR
7,Cl.O=C(Nc1ccc(Oc2ccc3[nH]c(NC(=O)c4ccccc4)nc3c2)cc1)Nc1cc(C(F)(F)F)ccc1F [GW709042A],KDR

# Reference: paper PMC7826789 (International Journal of Molecular Sciences, 2021)
